In the supplement of paper PMC10127200:
Where a name gives a salt, the structure may show the parent alone.

What was measured:
Assay in all cases: Euclidean distance of Cell Painting phenotypic profile (signed KS, 77 features) to DMSO centroid (dimensionless distance); 5 or 10 uM (library dependent); higher = stronger phenotypic change vs DMSO (phenoactivity)
Settings in all cases: 48 h
[1] = system: 786-O
How it was run: (§1)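 Phenoactivity is defined as the Euclidean distance from a compound profile to the median vehicle profile. Each profile comprised 77 Harmony features, scored as signed Kolmogorov-Smirnov statistics versus same-plate vehicle wells, then plate-position corrected, correlation-weighted and replicate-averaged at the top dose. Five cancer lines and one healthy fibroblast line were exposed to library compounds for 48 h at 10 or 5 uM (0.1% DMSO final).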

[2] = system: A549
How it was run: as §1

[3] = system: DU145
How it was run: as §1

[4] = system: FB
How it was run: as §1

[5] = system: HEPG2
How it was run: as §1

[6] = system: OVCAR4
How it was run: as §1

| Compound | Euclidean distance [1] | Euclidean distance [2] | Euclidean distance [3] | Euclidean distance [4] | Euclidean distance [5] | Euclidean distance [6] |
| --- | --- | --- | --- | --- | --- | --- |
| Oc1ccc(-c2nc(-c3ccc(F)cc3)c(-c3ccncc3)[nH]2)cc1 | 1.58 | 0.841 | 1.39 | 1.38 | 2.99 | 2.17 |
| O=C(c1cc(Cc2n[nH]c(=O)c3ccccc23)ccc1F)N1CCN(C(=O)C2CC2)CC1 | 1.56 | 1.23 | 0.958 | 1.7 | 1.21 | 1.11 |
| CCS(=O)(=O)N1CCN(c2ccc(Nc3ncc(C(N)=O)c(NC4CC4)n3)cc2)CC1 | 2.57 | 3.03 | 3.16 | 2.62 | 2.51 | 3.39 |
| Cn1cnc2c(F)c(Nc3ccc(Br)cc3F)c(C(=O)NOCCO)cc21 | 2.04 | 2.89 | 2.61 | 3.82 | 1.63 | 1.91 |
| Cc1c(C(=O)Nc2ccc(N3C[C@@H](C)O[C@@H](C)C3)nc2)cccc1-c1ccc(OC(F)(F)F)cc1 [LDE225 (NVP-LDE225.Erismodegib)] | 0.757 | 1.2 | 0.747 | 0.782 | 1.4 | 1.38 |
| Nc1cc(F)ccc1NC(=O)/C=C/c1cnn(C/C=C/c2ccccc2)c1 | 1.54 | 1.02 | 0.877 | 2.44 | 1.27 | 0.895 |
| O=C1NS(=O)(=O)c2ccccc21 [Saccharin] | 1.09 | 0.449 | 0.729 | 0.738 | 0.461 | 0.73 |
| CS(=O)(=O)N1CCc2c(-c3cnc(N)nc3)nc(N3CCOCC3)nc21 | 1.32 | 2.54 | 0.984 | 2.13 | 0.817 | 2.01 |
| CCN[C@H]1CN(CCCOC)S(=O)(=O)c2sc(S(N)(=O)=O)cc21 [Brinzolamide] | 1.5 | 1.1 | 1.06 | 1.48 | 0.663 | 2.07 |
| CN[C@@H]1[C@H](O)[C@H](NC)[C@H]2O[C@@]3(O)C(=O)C[C@@H](C)O[C@H]3O[C@@H]2[C@H]1O [Spectinomycin 2HCl] | 1.1 | 0.735 | 0.979 | 1.48 | 0.555 | 0.972 |
| C[C@@H]1CC(=O)NN=C1c1ccc(NN=C(C#N)C#N)cc1 [Levosimendan] | 1.83 | 0.486 | 1.3 | 1.44 | 0.487 | 0.625 |
| COc1cc(-c2ncn(/C=C\C(=O)OC(C)C)n2)cc(C(F)(F)F)c1 | 3.51 | 3.05 | 3.45 | 3.74 | 2.56 | 4.53 |
| Cc1cc(C(=O)NOCCO)c(Nc2ccc(I)cc2F)n(C)c1=O | 2.89 | 2.95 | 2.82 | 4.35 | 1.48 | 1.72 |
| CC(C)N(CCCNC(=O)Nc1ccc(C(C)(C)C)cc1)C[C@H]1O[C@@H](n2cc(Br)c3c(N)ncnc32)[C@H](O)[C@@H]1O | 0.633 | 1.32 | 1.19 | 1.58 | 1.15 | 0.804 |
| CCN1C(=O)NC(c2ccccc2)C1=O (stereo unspecified) [Ethotoin] | 0.868 | 0.725 | 0.615 | 0.863 | 0.528 | 1.28 |
| COc1ccc(-c2ccc3c(N4CCOC[C@@H]4C)nc(N4CCOC[C@@H]4C)nc3n2)cc1CO | 4 | 3.49 | 2.25 | 5.02 | 2.55 | 3.73 |
| CC1(C)O[C@@H]2C[C@H]3[C@@H]4CCC5=CC(=O)C=C[C@]5(C)[C@H]4[C@@H](O)C[C@]3(C)[C@]2(C(=O)CO)O1 [Desonide] | 1.09 | 1.9 | 2.27 | 1.55 | 0.639 | 1.61 |
| COc1c(C)c2c(c(O)c1C/C=C(\C)CCC(=O)OCCN1CCOCC1)C(=O)OC2 [Mycophenolate Mofetil] | 2.59 | 3.61 | 2.11 | 3.32 | 2.76 | 3.19 |
| COc1cc(N2CCC(N3CCN(C)CC3)CC2)ccc1Nc1ncc(Cl)c(Nc2ccccc2S(=O)(=O)C(C)C)n1 | 2.54 | 3.06 | 2.48 | 3.6 | 1.66 | 3.35 |
| CC1=C[C@H]2C(=O)O[C@H]3C[C@@H](C/C=C(\C)C[C@@H](C)/C=C/C=C4\CO[C@H](/C1=N\O)[C@@]42O)O[C@@]1(CC[C@H](C)[C@@H](C)O1)C3.CC[C@H]1O[C@]2(CC[C@@H]1C)C[C@@H]1C[C@@H](C/C=C(\C)C[C@@H](C)/C=C/C=C3\CO[C@@H]4/C(=N\O)C(C)=C[C@@H](C(=O)O1)[C@]34O)O2 [Milbemycin Oxime] | 0.91 | 0.957 | 0.954 | 1.3 | 0.456 | 1.11 |
| CCC[C@@H](C=O)NC(=O)[C@H](CC(C)C)NC(=O)[C@H](CC(C)C)NC(=O)OCc1ccccc1 | 5.22 | 4.01 | 5.17 | 4.63 | 4.52 | 5.15 |
| CC(=O)OCC(COC(C)=O)OC(C)=O [Triacetin] | 1.28 | 0.762 | 1.03 | 1.11 | 1.02 | 0.787 |
| C[C@H](O)C(=O)Nc1c(I)c(C(=O)NC(CO)CO)c(I)c(C(=O)NC(CO)CO)c1I [Iopamidol] | 0.656 | 0.571 | 0.699 | 1.06 | 0.734 | 1.33 |
| COc1cc(C[C@H]2C(=O)OC[C@@H]2Cc2ccc(OC)c(OC)c2)ccc1O [(-)-Arctigenin] | 1.04 | 1.48 | 1.36 | 0.929 | 2.46 | 1.29 |
| O=C(Cn1cnnn1)N[C@@H]1C(=O)N2C(C(=O)O)=C(CSc3nncs3)CS[C@H]12 [Ceftezole sodium] | 0.633 | 1.39 | 1.36 | 0.846 | 0.929 | 0.929 |
| C[C@H]1COc2c(C3(N)CC3)c(F)cc3c(=O)c(C(=O)O)cn1c23 [Pazufloxacin mesylate] | 1 | 1.18 | 0.975 | 0.993 | 1.28 | 1.36 |
